The text below walks through data of PubChem BioAssay AID488969 (Vanderbilt High Throughput Screening Facility, 2010).

In all, about 110,000 compounds were measured (“z-score”: median about -0.1, highest 2% from about 2 on). The sample as a whole holds a higher share of the highest values than the screen did. Activity calls are given as the source filed them.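 The calls were made as follows: active = z-score in the third read window above 3 or below -3; inactive = the rest.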

The target of this assay is Metabotropic glutamate receptor 8 (Rattus norvegicus) (UniProt P70579). As to the kind of experiment: mGluR8 Gi/Go-coupled signaling modulation – cell-based, rat, thallium flux, HTS, primary screen (AID 488969). The conditions noted are these: HEK293 rat mGluR8, GIRK (G protein-gated inwardly rectifying potassium channel) thallium flux, FluoZin2; at 10 µM; stronger effect = higher value; submaximal glutamate (EC20) added with thallium.
Sequence of Metabotropic glutamate receptor 8 (Rattus norvegicus) (P70579 whole entry, looked up): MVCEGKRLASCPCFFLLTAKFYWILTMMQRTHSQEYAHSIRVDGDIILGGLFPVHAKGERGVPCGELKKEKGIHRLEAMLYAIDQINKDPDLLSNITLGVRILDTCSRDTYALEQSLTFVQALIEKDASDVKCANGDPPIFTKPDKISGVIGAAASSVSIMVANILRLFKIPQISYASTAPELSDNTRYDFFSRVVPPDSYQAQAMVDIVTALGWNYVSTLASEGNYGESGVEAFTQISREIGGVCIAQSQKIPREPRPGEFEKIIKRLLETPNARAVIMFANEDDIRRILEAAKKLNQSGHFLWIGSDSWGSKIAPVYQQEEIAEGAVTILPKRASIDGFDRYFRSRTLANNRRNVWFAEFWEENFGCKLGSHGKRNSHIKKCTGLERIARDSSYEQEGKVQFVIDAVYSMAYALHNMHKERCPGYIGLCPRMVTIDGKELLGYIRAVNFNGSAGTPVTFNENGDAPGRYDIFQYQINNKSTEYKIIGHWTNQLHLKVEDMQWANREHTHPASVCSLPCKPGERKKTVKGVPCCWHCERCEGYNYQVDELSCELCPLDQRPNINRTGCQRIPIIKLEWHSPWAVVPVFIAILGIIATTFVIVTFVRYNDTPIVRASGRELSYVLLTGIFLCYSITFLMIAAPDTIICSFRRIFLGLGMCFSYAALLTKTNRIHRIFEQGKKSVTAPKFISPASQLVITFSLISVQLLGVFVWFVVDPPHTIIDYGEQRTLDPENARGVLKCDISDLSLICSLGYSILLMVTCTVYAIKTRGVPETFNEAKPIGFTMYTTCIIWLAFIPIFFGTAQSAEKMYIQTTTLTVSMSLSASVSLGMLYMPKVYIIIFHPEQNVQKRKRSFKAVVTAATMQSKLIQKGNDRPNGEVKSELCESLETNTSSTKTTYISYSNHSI
On to `S=c1[nH]nc(-c2ccccn2)n1/N=C/c1ccccc1`, for which the z-score was -0.194. To `CCCN(CCC)S(=O)(=O)c1ccc(C(=O)Nc2nc(-c3ccccc3)c(C(=O)OCC)s2)cc1` belongs -0.243; to `Cc1ccc(C(=O)N2CC(=O)Nc3ccc(F)cc3C2c2ccccc2)cc1[N+](=O)[O-]` (stereo not drawn), -0.229. To `Clc1ccc2c(c1)-c1nnc(Br)n1-c1ccccc1S2` belongs -4.38 (active); to `O=C1C(=O)N(CCO)C(c2ccccc2)/C1=C(\O)c1ccccc1` (stereo not drawn), -0.284; to `COc1cc(NC(=O)CSCc2cnn(-c3ccccc3)c2-n2cccc2)cc(OC)c1`, 7.86 (active). The same measure for `CCOC(=O)c1ccc(NC(=S)NC(=O)c2nn(CC)cc2Br)cc1`: 1.17.

As to `COc1ccc(-c2cc(C(=O)OCC(=O)N3CCCC3)c3ccccc3n2)cc1`, the z-score was -0.231. To `O=C(Nc1ccc(Br)cc1)C1CCC(=O)N1Cc1ccccc1Cl` (stereo not drawn) belongs 4.3 (active); to `O=C(CSc1ncccn1)N/N=C/c1cccc([N+](=O)[O-])c1`, 1.35; to `CC(C)NC(=S)N=Nc1c(O)[nH]c2ccc(C(C)C)cc12`, 0.589. For the compound `CCn1c(CNC(=O)c2ccco2)nnc1SCC(=O)Nc1cc(C)c(C)cc1Br`, the z-score was -0.121. To `O=C(NC1CCCCCC1)C1c2ccccc2C(=O)N1CCCN1CCOCC1` (stereo not drawn) belongs -0.316. The same measure for `CCc1cc2c(=O)[nH]c(Cc3ccccc3)nc2s1`: -0.371. In turn, `COc1ccc(-c2oc3ncn(CCN4CCOCC4)c(=N)c3c2-c2ccc(OC)cc2)cc1` came in with a z-score of 2.6. `Nn1c(SCC(=O)N2CCN(S(=O)(=O)c3ccc(Cl)cc3)CC2)nnc1-c1cccs1`: the z-score was -0.22. To `Cc1ccc(C(=O)c2cn[nH]c2-c2cc(Cl)ccc2O)cc1` belongs -0.48; to `Cn1c(=O)[nH]c(=O)c2c1nc(N1CCCCC1)n2CCCSc1nnnn1-c1ccccc1`, -0.187. The same measure for `COc1ccc(CNC(=O)CCc2c(C)nc3ncnn3c2C)cc1`: 0.418; for `Cc1ccc(/C=C(\C#N)c2nc3ccccc3[nH]2)s1`: -0.0719. The same measure for `CCn1c(SCc2nc3ccccc3c(=O)[nH]2)nc2ccccc2c1=O`: -0.672; for `Cc1cc(N2CCC(C)CC2)n2ncc(-c3ccccc3)c2n1`: 3.32 (active).

For the compound `Cc1ccc(Cl)cc1NC1=NC(=S)N(C(C)C)C12CCCCC2`, the z-score is 0.728. The same measure for `COc1ccc(S(=O)(=O)N(Cc2nc3ccccc3c(=O)[nH]2)C2CCCC2)cc1`: 2.49; for `CC(=O)c1ccccc1NC(=O)COC(=O)c1ccccc1NC(=O)c1ccccc1`: 0.161. To `COc1ccc(C(=O)c2c(C)c3cc(C)ccc3n2CC(O)CN2CCOCC2)cc1` (stereo not drawn) belongs -0.197; to `CC(=O)c1c(C)[nH]c(C(=O)COc2ccc(C#N)cc2)c1C`, -0.0197; to `COc1ccc(NC(=S)N/N=C2/CCCc3c(C)cc(C)cc32)cc1`, 0.0188. As to `Cc1scc(-c2n[nH]c(=S)n2Cc2ccccc2)c1C`, the z-score came to 0.854. The same measure for `C=CCSc1[nH]c(=O)cc(C)c1C(N)=O`: 0.533; for `Cc1cccc(NC(=S)N/C(=N/S(=O)(=O)c2ccccc2)c2ccccc2)c1`: 1.97; for `CCCc1nc2ccc(NC(=O)c3cccs3)cc2c(=O)n1Cc1ccc(Cl)cc1`: -0.155. The same measure for `CCCn1nc(C(=O)OCC(=O)c2ccc3c(c2)NC(=O)CO3)c2ccccc2c1=O`: -1.71; for `CN(C)c1ccc(N=Nc2ccccc2C(=O)OCC(=O)NC2CCCC2)cc1`: -0.235. To `CNc1nc(Cl)nc(NC(C)(C)C)n1` belongs 7.77 (active); to `O=[N+]([O-])c1ccc(N2CCCCC2)cc1NCCOc1ccccc1`, 0.0562.

Take `CCOC(=O)c1c(CSC(=N)N)n(-c2ccc(C)cc2)c2cc(Br)c(OC(C)=O)cc12`: the z-score was 1.29. To `CCC(C)n1c(-c2ccco2)nc2nc3ccccc3nc21` (stereo not drawn) belongs -1.06; to `CCNC(=S)NS(=O)(=O)c1ccccc1`, -0.195. The same measure for `O=C(NCC1CCCO1)c1sc2ccccc2c1Cl` (stereo not drawn): -0.467; for `COCCNC(=O)CS(=O)Cc1nc(-c2ccc(Cl)cc2)oc1C` (stereo not drawn): 0.00619; for `O=S(=O)(c1ccc(Cl)c(F)c1)N1CCC(c2nc(-c3ccncc3)no2)CC1`: 8.06 (active). To `CCN1C(=O)/C(=C\N(C)C)NC1=S` belongs -0.121; to `Clc1ccc(/C=N/Nc2nn[nH]n2)cc1`, -1.27; to `Cc1cccc(N2CCN(C(=O)c3ccc(Cl)c(S(=O)(=O)N4CCc5ccccc5C4)c3)CC2)c1C`, 3.61 (active).

Take `Cc1cccc(OCC(=O)Nc2ccccc2C(=O)N2CCOCC2)c1`: the z-score is -0.0499. Turning to `Cc1cc(C(=O)NCC(=O)OCC(=O)N(C)C2CCCCC2)ccc1[N+](=O)[O-]`, the z-score is 0.828. The same measure for `S=c1[nH]nc(-c2ccc3ccccc3n2)n1-c1ccccc1`: 0.119; for `Cc1ccc(C)n1-c1ccc(C(=O)NN)cc1`: 2.5; for `CCOC(=O)c1c(C)[nH]c(C(=O)COC(=O)CNC(=O)c2ccc(Br)cc2)c1C`: -0.279. The compound `O=C(Nc1ccc(Cc2ccncc2)cc1)C1CCC(N2C(=O)C3C4C=CC(C5CC45)C3C2=O)CC1` (stereo not drawn) yielded a z-score of -0.424. To `O=C(NCCC1=CCCCC1)C1CCCN(S(=O)(=O)c2cccnc2)C1` (stereo not drawn) belongs 0.742. For `CCOC(=O)C1CCCN(C(=O)c2cc3c(-c4cccc(OC)c4)nn(C)c3s2)C1` (stereo not drawn), the z-score is -0.832. To `COc1ccc(C(=O)C(CCCCC(CN(C)C)C(=O)c2ccc(OC)cc2)CN(C)C)cc1` (stereo not drawn) belongs -0.494; to `CCOC(=O)COc1c(OC)cc(Cl)cc1C1Nc2ccccc2C(=O)N1c1ccccc1` (stereo not drawn), 0.355. To `c1ccc(-c2noc(CSc3nnnn3C3CCCCC3)n2)cc1` belongs -0.0529; to `O=C(O)C1C2C=CC3(CN(C4CCCC4)C(=O)C13)O2` (stereo not drawn), 2.75; to `COc1ccc(/C=C/C(=O)c2sc(-c3ccccc3)nc2C)cc1`, 0.276. To `COc1cc(S(=O)(=O)N(Cc2ccc(C)cc2)Cc2ccco2)ccc1-n1cnnn1` belongs 0.205; to `Cc1onc(-c2ccccc2Cl)c1C(=O)N1CCc2ccccc2C1`, -0.95; to `CCCCN1C(=O)c2ccccc2C1C(=O)NC1CCCC1` (stereo not drawn), 3.2 (active). Regarding `Cc1ccc(-c2nnn(CC(=O)N3CCCCC3)n2)c(-n2cnnn2)c1`, the z-score was 3.32 (active). `CC(=O)c1cn(CC(=O)NCc2ccc3c(c2)OCO3)c2ccccc12`: the z-score was -0.0873. The same measure for `CCCN(C(=O)CSc1cc(-c2ccccc2)c2ccc(OC)cc2n1)C1CCS(=O)(=O)C1` (stereo not drawn): -0.403; for `CCN(CC)c1ccc2cc(C(C)=O)c(=O)oc2c1`: -2.23; for `Cc1c(C2Nc3ccccc3C(=O)N2O)cnn1C` (stereo not drawn): 0.189. To `Cn1cccc1/C=N/n1c(-c2ccc(Cl)cc2)n[nH]c1=S` belongs 1.03. The same measure for `O=C(CN1CCOCC1)Nc1ccc(C2CCCCC2)cc1`: 2.23; for `CCOP(=O)(O)c1ccccc1OCCCCCOc1ccccc1P(=O)(O)OCC`: -0.285.

Regarding `COC(=O)CN1C(=O)CSc2ncccc21`, the z-score was 0.767. Consider `COc1cccc(-c2cc(C(=O)NC3CCCC3)no2)c1`, for which the z-score is 5.04 (active). To `COC(=O)c1cc(OC)c(OC)cc1NC(=O)c1cc(-c2ccccc2)nc2ccccc12` belongs -0.917; to `Cc1cc(C)nc(NS(=O)(=O)c2ccc(NC(=O)CN3C(=O)c4ccccc4C3=O)cc2)n1`, 0.113; to `COc1cc(/C=C2/C(=O)N(c3ccccc3)N=C2C)ccc1OS(=O)(=O)c1ccccc1`, -0.322. To `CCCCc1ccc(S(=O)(=O)NCCc2ccncc2)cc1` belongs 0.298; to `O=C(NCc1nc2ccccc2[nH]1)c1ccc(Cl)c(S(=O)(=O)N2CCCC2)c1`, -0.297; to `COc1ccc(-c2nc(N)nc(C)c2Oc2ccccc2Br)c(O)c1`, -0.381. To `COC(=O)C1=C(C)N(CCc2ccccc2)C(=O)C1` belongs -0.0388; to `COCCCNC(=S)N1CCN(C(=O)c2ccco2)CC1`, -0.034; to `C/C(=N\NC(=O)c1csc(C)c1C)c1ccco1`, 0.816. Turning to `COCc1c(C(=O)N2CCN(c3ccc(C(F)(F)F)cn3)CC2)oc2ccccc12`, the z-score is -0.0186. For the compound `O=c1c2ccccc2[nH]c(=S)n1Cc1cccs1`, the z-score was found to be 2.21. The compound `CCOc1cccc(OCCCCN2CCOCC2)c1` returned a z-score of -0.982. To `C=CCc1c(C)nc(C)nc1N/N=C/c1ccccc1` belongs -0.683; to `CCCc1ncc(C(O)c2cccc3ccccc23)n1C` (stereo not drawn), 0.327; to `CCn1c(SCC(=O)N2CCC(C(N)=O)(N3CCCCC3)CC2)nnc1-c1ccccc1`, 2.65.

On to `COCCN(Cc1ccccc1)C(=S)Nc1ccc(OC(F)F)cc1`, for which the z-score was -0.227. The same measure for `COc1cc(/C=N/NC(=O)c2cc3ccccc3cc2O)ccc1OCCN1CCCCC1`: -0.0725; for `O=C(O)c1cccc(-c2ccc(/C=N/NC(=O)c3cccnc3)o2)c1`: -0.216; for `Cc1nn(C(=O)c2nn(C)cc2Cl)c(C)c1Br`: 0.0765.

With `COc1ccccc1N1CCSC1C(N)=O` (stereo not drawn), the z-score was 0.0543. On to `Cc1nc2ccccc2nc1OCC(=O)N1CCN(c2ccccc2)CC1`, for which the z-score came to -0.273.

`Oc1[nH]c2ccccc2c1/C=N/c1nccs1` returned a z-score of 2.09. As for `O=c1[nH]c(/C(Cl)=C/c2cccc(C(F)(F)F)c2)nc2cc(Cl)ccc12`, the z-score is -0.0389. The same measure for `Cc1ccc(CSc2ncnc3c2cnn3-c2ccc(C)cc2)cc1`: 1.75. To `CCN(CC)CCCNC(=O)c1cc2c(=O)n(C)c3ccccc3c2n1C` belongs 1.21; to `c1ccc(COc2ccc(OCCCN3CCCCC3)cc2)cc1`, 2.89; to `Cn1nnnc1SCC(=O)Nc1ccccc1C(=O)NCc1ccccc1`, 0.00964. The same measure for `CCOC(=O)c1c(C)oc2c1cc(O)c1ccccc12`: -0.493; for `CCCCCCCCSc1n[nH]c(N)n1`: 0.0327; for `CCc1ccc2c(c1)C1(NN=C(c3ccccc3)S1)C(=O)N2` (stereo not drawn): 0.104. Compound `CCCN(CCC)C(=O)c1ccccc1C(=O)N(CCC)CCC` registered a z-score of -0.328.

For `Cc1ccc(CCNC(=O)C2CCCN(S(=O)(=O)c3c(C)noc3/C=C/N(C)C)C2)cc1` (stereo not drawn), the z-score was determined as -0.519. To `CCN(CC)S(=O)(=O)c1cccc(C(=O)N2CC(O)CC2C(=O)OC)c1` (stereo not drawn) belongs -0.00902; to `N/C(=N\OC(=O)Cc1ccccc1)c1ccc(Br)cc1`, 2.92; to `N=C1/C(=C/c2cccn2-c2ccc([N+](=O)[O-])cc2)C(=O)N=C2SC=CN12`, -0.214. Regarding `CCCCn1c(/N=C/c2ccc3c(c2)OCO3)nc2ccccc21`, the z-score was -0.738. Consider `COC(=O)C1=C(C)N(CC(C)C)C(=O)/C1=C\c1cccs1`, for which the z-score is -0.236.
